Compound activity (PubChem)
This is a sample that favours compounds with a hit; in the whole collection about 2.1% have one here.
D2 ag-1: activates the human D2 dopamine receptor. P14416. HEK293 T-REx D2 cells, calcium flux agonist mode. activation, % at 2 µM. 340,000 tested, 0.53% active. AID 485358;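 active means activation over 3 SD above normal in the single-dose calcium agonist read, cut at about 30% in these data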; further: 0% is about no effect
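Calcium-flux readout, 1 cycle/sec over 180 s following compound pin transfer, in inducible HEK293 Trex D2 cells (force-coupled); dopamine controls included. Positive calcium responses during this window marked compounds as potential agonists.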
D2 PAM-1: positive allosteric modulators of human D2 dopamine receptor; P14416; HEK293 T-REx D2, calcium flux, EC20 dopamine potentiation; potentiation, % at 10 µM; 340,000 tested, 0.34% active;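 active means potentiation over 3 SD above the plate norm, cut at about 30% in these data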; further: 0% is about no effect
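Tetracycline-induced HEK293 T-REx cells force-coupled to calcium signalling expressed D2; compounds were pin-added after a 10 s baseline, read kinetically 180 s, then an EC20 dopamine challenge followed with a further 180 s calcium read.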
D2 ag-2: human D2 receptor agonism in beta-arrestin assay; P14416; DiscoveRx PathHunter D2 beta-arrestin, luminescence, 90 min; 100% = 57 uM dopamine signal; activation, % (no concentration beside the values); 360,000 tested, 0.084% active; AID 624465; in the data active means activation above about 40%; inconclusive means between about 15% and that limit
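DiscoveRx PathHunter D2 beta-arrestin cells (2,100/well) attached overnight, then compound-stimulated 90 min at 37 C in HBSS/10 mM HEPES/0.1% Tween-20 buffer; beta-galactosidase complementation read by luminescence after 1 h at ambient temperature. Dopamine 57 uM final (EC100) as control.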
LDHA inh: inhibitors of human lactate dehydrogenase A. P00338. purified LDHA, NADH/diaphorase-resazurin fluorescence; active compounds read low. activity change, % (values are at about 110 or 230 µM). 480,000 tested, 0.15% active. AID 1347041; in the data active means activity change below about -30%; inconclusive means mostly about -25% to -30%;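 further: plate controls were DMSO wells for no effect and wells without enzyme for full effect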
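Enzyme activity of human lactate dehydrogenase 5 (2 nM; 0.06 mM NADH, 0.2 mM pyruvate, 5 min, RT) is measured via a resazurin/diaphorase fluorescence readout of residual NADH.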
D2 antagonist: D2 dopamine receptor (human) antagonism | inhibition, % at 10 µM | 340,000 tested, 2% active | AID 485344 | HEK293 TREx D2 cells, calcium flux, dopamine EC80 | P14416; in the data active means inhibition above about 30%; inactive means below that, where a call was filed; further: 0% is about no effect
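Measurement of antagonist activity uses fluorescent calcium dye in inducible HEK293 T-REx D2 cells: 10 s baseline, compound addition with 180 s read, EC80 dopamine addition with a further 180 s read.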
D2 PAM-2: positive allosteric modulators of human D2 dopamine receptor; potentiation, % (test concentration not listed); P14416; 360,000 tested, 0.23% active; DiscoveRx D2 beta-arrestin cells, luminescence, 90 min; 100% = 57 uM dopamine signal; AID 624464; in the data active means potentiation above about 50%; inconclusive means mostly about 30% to 49%
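PathHunter beta-arrestin assay in DiscoveRx D2 cells. Compounds were added with an EC20 of dopamine (50 nM final) for 90 min at 37 deg C. Luminescence was read 1 h after detection reagent, with 57 uM dopamine as the EC100 control.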
D3 arrestin ag: D3 receptor agonism confirmed, beta-arrestin readout. shares compounds with D2 ag-1. DiscoveRx D3 beta-arrestin cells, luminescence, 90 min. Potency, µM (doses to about 76.9 µM), for the others: at the top dose activation, actives largely listed as activators. 2,300 tested, 4% active. AID 720506;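 further: potency means the concentration at half of the fitted maximal effect; 100% = dopamine control response; nearly all actives have a fitted effect of over 70% in size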
Target sequence (P35462 whole entry, looked up): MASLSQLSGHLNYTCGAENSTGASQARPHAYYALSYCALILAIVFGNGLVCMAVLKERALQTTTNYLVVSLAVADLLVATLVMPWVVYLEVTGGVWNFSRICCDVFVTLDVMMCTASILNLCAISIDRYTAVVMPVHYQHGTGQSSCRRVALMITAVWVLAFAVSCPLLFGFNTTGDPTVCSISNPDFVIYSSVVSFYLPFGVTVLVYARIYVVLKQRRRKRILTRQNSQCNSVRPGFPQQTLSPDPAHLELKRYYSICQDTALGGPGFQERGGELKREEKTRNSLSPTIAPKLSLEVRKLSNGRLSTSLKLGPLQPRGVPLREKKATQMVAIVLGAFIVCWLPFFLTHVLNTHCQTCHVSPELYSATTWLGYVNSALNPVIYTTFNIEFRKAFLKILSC
D2 ag-3: activates human D2 dopamine receptor in D3 counterscreen; DiscoveRx PathHunter D2 beta-arrestin, luminescence, 90 min; response scale: percent relative to full dopamine signal; shares compounds with D2 ag-1; 2,300 tested, 5.9% active; Potency, µM (series often up to 76.9 µM), without a hit: at the top dose activation, actives largely listed as activators; AID 720507; further: potency means the concentration at half of the fitted maximal effect; % of control where 0% means no effect; nearly all actives have a fitted effect of over 70% in size
* marks the source's active call; other numbers are inactive results. Unless noted, the call rests on the fitted dose curve; in most records, active means well fitted activation curve with a large enough effect; inconclusive means small, poorly fitted or top-dose-only effect; inactive means flat fitted curve, though single readings scatter.

What do the screens show for `COc1cc(OC)c2c(-c3ccccc3)cc(=O)oc2c1C(CCN1CCN(c2ccccc2)CC1)c1ccc(N(C)C)cc1` (stereo not drawn)?
D2 ag-2: 4; LDHA inh: 1; D2 PAM-2: -19; D3 arrestin ag: -6%; D2 ag-3: 19%

Results for CCCCSCC(O)CSc1nc(-c2ccccc2)cc(-c2ccc(C)cc2)c1C#N (stereo not drawn) ?
LDHA inh: 3

What do the screens show for `Cc1ccc(C(=O)OCCOc2ccc(C#N)cc2)cc1F`?
LDHA inh: -5

How did OC(COC(c1ccccc1)c1ccccc1)CN1CCN(c2ccccn2)CC1 (stereo not drawn) do in these assays?
D2 ag-1: 77*; D2 PAM-1: -19; D2 ag-2: 13; LDHA inh: -3; D2 antagonist: 78*; D2 PAM-2: -15; D3 arrestin ag: 4.5µM*; D2 ag-3: inconclusive

How did COc1ccc(N2CCC(CNC(=O)Nc3ccc(Cl)cc3)C2)cc1 (stereo not drawn) do in these assays?
D2 ag-1: 1; D2 PAM-1: -10; D2 ag-2: -1; LDHA inh: 8; D2 antagonist: -15; D2 PAM-2: -17

How did CC(NC(=O)CCC(=O)N1CCCCCC1)c1ccccc1 (stereo not drawn) do in these assays?
D2 ag-1: 44*; D2 PAM-1: -23; D2 ag-2: 0; LDHA inh: 1; D2 antagonist: 10; D2 PAM-2: 3; D3 arrestin ag: -1%; D2 ag-3: -2%

Results for CCN1CCN(c2cc(C)c3cc(NC(=O)CC4CCCCC4)ccc3n2)CC1 ?
LDHA inh: 0

What do the screens show for `CC(=O)NCCNC(=O)CCc1ncc(-c2ccc(Cl)cc2Cl)o1`?
LDHA inh: -15

Results for CC(C)CNC(=O)CN(C1CCCCC1)S(=O)(=O)c1ccccc1 ?
D2 ag-1: 0; D2 PAM-1: -8; D2 ag-2: -3; LDHA inh: -7; D2 antagonist: 25; D2 PAM-2: -2; D3 arrestin ag: -7%; D2 ag-3: -2%

How did O=S(=O)(CCc1nc2ccccc2s1)c1ccc(Cl)cc1 do in these assays?
D2 ag-1: 0; D2 PAM-1: 0; D2 ag-2: 2; LDHA inh: -3; D2 antagonist: -8; D2 PAM-2: 7

What do the screens show for `O=C(Cc1ccc2ccccc2c1)Nc1cnc2ccccc2c1`?
LDHA inh: 12

Results for CC(C)(C)c1ccc(OCC(=O)N2CCN(c3ccccn3)CC2)cc1 ?
D2 ag-1: 0; D2 PAM-1: -5; D2 ag-2: 2; LDHA inh: 0; D2 antagonist: -28; D2 PAM-2: 2

How did COc1cccc(C(=O)Nc2c(N3CCCC3)c3ccccc3oc2=O)c1 do in these assays?
LDHA inh: -1

Results for CCN1C(C(=O)Nc2cc(C)on2)=C(O)c2ccccc2S1(=O)=O ?
D2 ag-1: 38*; D2 PAM-1: 4; D2 ag-2: -2; LDHA inh: -12; D2 antagonist: 14; D2 PAM-2: -1; D3 arrestin ag: 3%; D2 ag-3: 12%

Results for O=C(Nc1c(NC2CCCCC2)c2ccccc2oc1=O)c1ccc2c(c1)OCO2 ?
LDHA inh: 4

How did COc1ccc([C@H]2CC(=O)C=C(c3cccc(OCc4ccccc4)c3)C2)cc1 do in these assays?
D2 ag-1: -1; D2 PAM-1: -7; D2 ag-2: -3; LDHA inh: -2; D2 antagonist: 9; D2 PAM-2: -12; D3 arrestin ag: -11%; D2 ag-3: -3%

How did N#Cc1c(-c2ccc(Cl)cc2Cl)csc1N do in these assays?
LDHA inh: 8

Results for COc1ccc(OC)c(C(=O)NCC2(c3ccc(F)cc3)CCOCC2)c1 ?
LDHA inh: 6

What do the screens show for `COc1ccc2c(C)c(CCC(=O)Nc3ccc(Br)c(C)c3)c(=O)oc2c1`?
LDHA inh: -2

Results for Cc1cc(C)nc(/N=C(\N)Nc2cccc(OCc3ccccc3)c2)n1 ?
D2 ag-1: 77*; D2 PAM-1: -32; D2 ag-2: -2; LDHA inh: 0; D2 antagonist: 63*; D2 PAM-2: -28; D3 arrestin ag: -13%; D2 ag-3: 20%

How did NS(=O)(=O)c1ccc(-c2ccc(/C=N/NC(=O)c3ccc([N+](=O)[O-])cc3)o2)cc1 do in these assays?
D2 ag-1: 0; D2 PAM-1: 1; D2 ag-2: 1; LDHA inh: -7; D2 antagonist: 5; D2 PAM-2: 5

What do the screens show for `CC(=O)c1cccc(NC(=O)C(C)OC(=O)CCn2c(C)csc2=O)c1` (stereo not drawn)?
D2 ag-1: 0; D2 PAM-1: 0; D2 ag-2: -2; LDHA inh: 0; D2 antagonist: -11; D2 PAM-2: -7; D3 arrestin ag: -6%; D2 ag-3: -3%

Results for Cc1cc(OC(C)C(=O)Nc2ccc3nsnc3c2)ccc1Cl (stereo not drawn) ?
LDHA inh: 11

Results for Cc1cc(C)nc(/N=C(\N)Nc2ccc(CC(=O)OC(C)C)cc2)n1 ?
D2 ag-1: 33*; D2 PAM-1: -9; D2 ag-2: 4; LDHA inh: -6; D2 antagonist: 59*; D2 PAM-2: -26; D3 arrestin ag: 4%; D2 ag-3: inconclusive

How did COc1ccc(N2C(S)=C(C#N)C(=O)NC2c2ccco2)cc1 (stereo not drawn) do in these assays?
D2 ag-1: 50*; D2 PAM-1: -20; D2 ag-2: 3; LDHA inh: -4; D2 antagonist: 9; D2 PAM-2: -6; D3 arrestin ag: 1%; D2 ag-3: -3%
